Data on 39 molecules can be found in PubChem BioAssay.

The other results are listed elsewhere or left out. A number with no mark means an inactive call. The source made the active and inactive calls.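 The calls were made as follows, unless noted: active = inhibition above the primary screen's cutoff, its mean inhibition plus 3 SD (cut at about 35% in these data); inactive = the rest.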

The target of one assay is Glutathione S-transferase omega-1 (Homo sapiens) (UniProt P78417). Put plainly: GSTO1 inhibitor hit confirmation, counter-screen for RBBP9 inhibitor project, biochemical, fluorescence polarization, triplicate (AID 2176).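 Also: loss of polarization as inhibitors block binding of rhodamine sulfonate ester activity probe; 0% = GSTO1 with DMSO and 100% = wells lacking GSTO1 enzyme.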 To be noted: recombinant GSTO1, probe fluorescence polarization; at 5.96 µM; stronger effect = higher value. (In general: Counterscreens check selectivity or assay interference.)
Glutathione S-transferase omega-1 (Homo sapiens), sequence (P78417 whole entry, looked up): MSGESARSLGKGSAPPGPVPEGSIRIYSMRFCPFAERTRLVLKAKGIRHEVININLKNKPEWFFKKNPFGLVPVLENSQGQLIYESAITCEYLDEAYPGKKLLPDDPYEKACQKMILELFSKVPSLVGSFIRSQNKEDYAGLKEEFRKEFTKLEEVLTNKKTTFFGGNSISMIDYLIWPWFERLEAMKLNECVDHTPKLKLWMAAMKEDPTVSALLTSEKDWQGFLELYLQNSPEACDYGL
What is called inhibition is the relative decrease from the control value, in per cent. On to `COCCN1C=C2C(=O)C(C)(OC(=O)C3CCCC3)C(=O)C=C2C=C1c1ccsc1` (stereo unspecified), for which the inhibition is 7.54%.
On to `COc1ccc(C(C(=O)NC2CCCCC2)N(C(=O)CCl)c2ccccc2Cl)cc1` (stereo unspecified), for which the inhibition was 45% (active).
The same measure, in the same setting: to `C[n+]1ccccc1C1CCCC/C1=N\Nc1ccc([N+](=O)[O-])cc1[N+](=O)[O-]` (stereo unspecified) belongs 6.21%.
Same read-out and setting: under `COc1ccc(S(=O)(=O)N2CCOCC2)cc1NC(=O)CSc1ncnc2ccccc12` stands 15.2%; under `O=c1c(/C=N/O)coc2ccc(Cl)cc12`, 4.5%.
For the molecule `COC1=C(N2CCOCC2)C(=O)c2ccccc2C1=O`, the inhibition was 28.9%.
On the same count and under the same terms, under `COC(=O)c1ccc(CSc2nncn2N)cc1` stands 1.78%; under `O=S(=O)(O)Oc1c[nH]c2ccccc12`, 51.2% (active).
Consider `CC1C(=O)Nc2ccccc2N1C(=O)c1ccc(F)cc1F` (stereo unspecified), for which the inhibition was 5.92%.
On the same count and under the same terms, to `CC(C)CC[n+]1ccn(C2=C([O-])c3ccccc3C(=O)/C2=N\S(=O)(=O)c2ccccc2)c1` belongs 68.2% (active); to `O=C(Cn1c(-c2ccccn2)nc2ccccc21)NCCN1CCOCC1`, 6.3%; to `CCOc1c(Br)cc(/C=C2\C(=O)N(CCC#N)N=C2C)cc1OC`, 3.85%.
Still for that read-out and setting: under `NNC(=O)c1oc2nc(-c3ccccc3)cc(-c3ccco3)c2c1N` stands 3.35%; under `O=C(CCl)NNc1cccc(Cl)n1`, 50% (active); under `O=C(CCl)Nc1cccc(CP(=O)(c2ccccc2)c2ccccc2)c1`, 90.4% (active).
On the same count and under the same terms, under `O=c1cc(CCl)nc2scc(-c3ccccc3)n12` stands 96.3% (active).
Take `Oc1c(C=Nc2cccc3nsnc23)ccc2ccccc12`: the inhibition is 69.9% (active).
In the case of `O=C(Nc1cc(N2CCOCC2)ncn1)NC1(C(F)(F)F)Oc2ccc(Cl)cc2O1` (stereo unspecified), the inhibition is 8.59%.
On the same count and under the same terms, to `O=C(c1cccnc1)N(c1cc2sc(=O)oc2c2ccccc12)S(=O)(=O)c1ccccc1` belongs 6.84%; to `O=C(Cc1cc(=O)[nH][nH]1)N/N=C/c1ccccc1[N+](=O)[O-]`, 5.98%; to `O=C1Nc2c(Br)cc(Br)cc2C1(O)N1CCOCC1` (stereo unspecified), 25.2%.
Still for that read-out and setting: under `CC1=CC(C)(C)Nc2ccc(OC(=O)CN3C(=O)C4CCCCC4C3=O)cc21` (stereo unspecified) stands 1.06%; under `Oc1ccc(CNc2ccccc2O)cc1`, 21.7%.
Same read-out and setting: under `c1coc(-c2nc3nc4ccccc4n3nc2-c2ccco2)c1` stands 16.5%.
With `CC/C(=N/Nc1ccccc1)c1cnnc(SC)n1`, the inhibition was 9.56%.
Turning to `CC(=O)N(C1=C(Cl)C(=O)c2ccccc2C1=O)c1ccc(C(=O)O)cc1`, the inhibition is 77.8% (active).
On the same count and under the same terms, to `CC(C)(C)n1cnnc1Sc1ccc([N+](=O)[O-])cn1` belongs 28.1%; to `COC(=O)CCCC1=CC2=CC(=O)C(C)(OC(=O)c3cccs3)C(=O)C2=CN1CC1CC1` (stereo unspecified), 30.3%; to `CC(C)(C)OC(=O)c1c(N)n(CCCN2CCCC2=O)c2nc3ccccc3nc12`, 57.9% (active).
On the same count and under the same terms, to `Cn1c(SCC(=O)N/N=C/c2ccc(O)c(O)c2)nc2ccccc21` belongs 3.76%; to `COc1ccc(-c2csc(Nc3ccc(O)cc3)n2)cc1`, 7.69%; to `O=[N+]([O-])c1ccc(C=Nc2ccc(Cl)cc2Cl)s1`, 11.6%.
Same read-out and setting: to `CCC1(CC)Cc2ccccc2-c2nc(CCl)[nH]c(=O)c21` belongs 94% (active); to `Cc1[nH][nH]c(=O)c1C(c1ccc(-c2ccc(Cl)cc2)o1)c1c(C)[nH][nH]c1=O`, 22.6%.
Consider `O=C(O)c1cccc(NC(=S)N/N=C/c2c[nH]c3ccccc23)c1`, for which the inhibition is 54.5% (active).
Still for that read-out and setting: under `COc1ccccc1CCCNC(=O)C1CCC(=O)N(CCN2CCOCC2)C1` (stereo unspecified) stands 5.53%; under `O=C(OCC(=O)N1CCCC1=O)c1cc(S(=O)(=O)N2CCOCC2)ccc1Cl`, 1.2%; under `CCCc1nc2ccccc2c(=O)n1/N=C/c1ccc(O)c(O)c1`, 3.52%.
On the same count and under the same terms, to `O=C(c1[nH]ncc1-c1ccc(Cl)cc1)C1CO1` (stereo unspecified) belongs 79.6% (active).

For the next assay, the target named is Insulin-degrading enzyme (Homo sapiens) (UniProt P14735). Put plainly: human IDE inhibitors in live cells, confirmation, fluorescence polarization, HEK cells, FAbetaB substrate (AID 435028;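 active = mean inhibition across triplicate wells above the cutoff set by the earlier primary insulin-degrading enzyme screen, cut at about 16% in these data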;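 also: 0% = DMSO wells and 100% = 60 µM reference IDE inhibitor Ii1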). The following applies: FAbetaB cleavage, at 5.59 µM, stronger effect = higher value. On the technique in general: Fluorescence polarisation rises when a labelled molecule tumbles more slowly, as on binding a larger partner.
Insulin-degrading enzyme (Homo sapiens), sequence (P14735 whole entry, looked up): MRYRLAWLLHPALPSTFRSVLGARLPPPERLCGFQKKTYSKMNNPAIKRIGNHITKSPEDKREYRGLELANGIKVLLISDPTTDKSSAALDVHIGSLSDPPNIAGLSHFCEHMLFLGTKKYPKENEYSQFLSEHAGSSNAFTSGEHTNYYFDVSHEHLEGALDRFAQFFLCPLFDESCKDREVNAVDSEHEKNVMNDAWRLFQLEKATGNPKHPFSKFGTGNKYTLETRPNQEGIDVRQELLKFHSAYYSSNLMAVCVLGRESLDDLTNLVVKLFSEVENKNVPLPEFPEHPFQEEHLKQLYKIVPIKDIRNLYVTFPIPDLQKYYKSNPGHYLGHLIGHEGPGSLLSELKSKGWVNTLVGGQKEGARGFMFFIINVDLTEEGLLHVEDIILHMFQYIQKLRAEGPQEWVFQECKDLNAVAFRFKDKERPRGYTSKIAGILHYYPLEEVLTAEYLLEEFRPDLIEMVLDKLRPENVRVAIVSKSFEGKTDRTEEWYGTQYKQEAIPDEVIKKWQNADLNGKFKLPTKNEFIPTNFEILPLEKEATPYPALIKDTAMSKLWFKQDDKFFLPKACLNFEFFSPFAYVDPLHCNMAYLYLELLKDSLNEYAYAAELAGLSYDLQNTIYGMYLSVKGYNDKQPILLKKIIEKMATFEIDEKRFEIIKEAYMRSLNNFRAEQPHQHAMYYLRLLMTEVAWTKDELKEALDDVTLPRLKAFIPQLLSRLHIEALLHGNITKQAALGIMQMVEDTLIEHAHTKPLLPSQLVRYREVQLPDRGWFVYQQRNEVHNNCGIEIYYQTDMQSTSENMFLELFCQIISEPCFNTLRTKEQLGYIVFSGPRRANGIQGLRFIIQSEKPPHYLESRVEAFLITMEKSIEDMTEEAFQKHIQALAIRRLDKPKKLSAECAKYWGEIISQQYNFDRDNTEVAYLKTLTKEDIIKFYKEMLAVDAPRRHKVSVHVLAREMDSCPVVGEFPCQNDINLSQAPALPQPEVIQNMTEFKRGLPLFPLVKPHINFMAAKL
Regarding `O=C(c1cccnc1)N(c1cc2sc(=O)oc2c2ccccc12)S(=O)(=O)c1ccccc1`, the inhibition was 3.36%.
Still for that read-out and setting: under `CC1=CC(C)(C)Nc2ccc(OC(=O)CN3C(=O)C4CCCCC4C3=O)cc21` (stereo unspecified) stands 29.8% (active); under `CC(=O)N(C1=C(Cl)C(=O)c2ccccc2C1=O)c1ccc(C(=O)O)cc1`, 164% (active).

Test system in a further assay: not listed separately
Put plainly: cytotoxicity in HEK cells, cytotoxicity control for IDE inhibitor project, cell-based, luminescence (AID 449730; in the data active = inhibition above about 22%;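 also: 0% = vehicle wells and 100% = reference cytotoxic drug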). To be noted: HEK293 cytotoxicity, ATP luminescence; at 5.59 µM; stronger effect = higher value.
`O=C(c1cccnc1)N(c1cc2sc(=O)oc2c2ccccc12)S(=O)(=O)c1ccccc1`: the inhibition was 10.9%.
The same measure, in the same setting: to `CC1=CC(C)(C)Nc2ccc(OC(=O)CN3C(=O)C4CCCCC4C3=O)cc21` (stereo unspecified) belongs 75% (active); to `CC(=O)N(C1=C(Cl)C(=O)c2ccccc2C1=O)c1ccc(C(=O)O)cc1`, 14.1%.

The target of another assay is Protein-arginine deiminase type-4 (Homo sapiens) (UniProt Q9UM07). Put plainly: human PAD4 inhibitors, confirmation, biochemical, fluorescence polarization (AID 488796;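 active = mean inhibition across replicates above the hit cutoff set by the earlier primary screen, cut at about 15% in these data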;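 also: inhibitors block active-site labeling by the probe so polarization falls; 0% = PAD4 with probe and DMSO and 100% = probe without PAD4 enzyme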). The following applies: recombinant PAD4, RCA probe fluorescence polarization; at 6.36 µM; stronger effect = higher value.
Protein-arginine deiminase type-4 (Homo sapiens), sequence (Q9UM07 whole entry, looked up): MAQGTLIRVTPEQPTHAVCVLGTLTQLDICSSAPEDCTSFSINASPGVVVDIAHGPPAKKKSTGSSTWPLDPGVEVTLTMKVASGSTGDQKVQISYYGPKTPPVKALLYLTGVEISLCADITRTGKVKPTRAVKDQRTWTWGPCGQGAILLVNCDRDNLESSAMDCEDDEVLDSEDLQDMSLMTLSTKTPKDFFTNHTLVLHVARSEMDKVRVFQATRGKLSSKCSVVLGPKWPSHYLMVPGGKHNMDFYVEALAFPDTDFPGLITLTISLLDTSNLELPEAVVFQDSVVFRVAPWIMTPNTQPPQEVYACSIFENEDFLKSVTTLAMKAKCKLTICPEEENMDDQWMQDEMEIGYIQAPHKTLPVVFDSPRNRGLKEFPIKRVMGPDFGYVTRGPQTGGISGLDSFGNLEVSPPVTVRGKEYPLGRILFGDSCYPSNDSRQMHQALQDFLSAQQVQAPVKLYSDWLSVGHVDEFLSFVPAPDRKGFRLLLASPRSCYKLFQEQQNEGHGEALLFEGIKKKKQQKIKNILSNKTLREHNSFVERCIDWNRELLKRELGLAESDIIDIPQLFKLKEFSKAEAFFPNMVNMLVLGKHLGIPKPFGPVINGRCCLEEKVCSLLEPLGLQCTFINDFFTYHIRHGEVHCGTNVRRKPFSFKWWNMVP
Regarding `COCCN1C=C2C(=O)C(C)(OC(=O)C3CCCC3)C(=O)C=C2C=C1c1ccsc1` (stereo unspecified), the inhibition is -1.24%.
Same read-out and setting: to `COc1ccc(S(=O)(=O)N2CCOCC2)cc1NC(=O)CSc1ncnc2ccccc12` belongs 0.87%; to `CCOc1c(Br)cc(/C=C2\C(=O)N(CCC#N)N=C2C)cc1OC`, -1.18%.
The same measure, in the same setting: under `Oc1c(C=Nc2cccc3nsnc23)ccc2ccccc12` stands -54.5%; under `COC(=O)CCCC1=CC2=CC(=O)C(C)(OC(=O)c3cccs3)C(=O)C2=CN1CC1CC1` (stereo unspecified), 1.6%; under `Cc1[nH][nH]c(=O)c1C(c1ccc(-c2ccc(Cl)cc2)o1)c1c(C)[nH][nH]c1=O`, 2.58%.
